The record followed here is ChEMBL document CHEMBL1961873, “Compounds: GSK PKIS; Assays: Nanosyn kinase panel” (2012).
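Note: values are mean percent inhibition of BTK across replicate measurements.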

In this assay the target is Tyrosine-protein kinase BTK (Homo sapiens) (UniProt Q06187). The note with it: at 1 µM.
Chain of Tyrosine-protein kinase BTK (Homo sapiens) (Q06187 whole entry): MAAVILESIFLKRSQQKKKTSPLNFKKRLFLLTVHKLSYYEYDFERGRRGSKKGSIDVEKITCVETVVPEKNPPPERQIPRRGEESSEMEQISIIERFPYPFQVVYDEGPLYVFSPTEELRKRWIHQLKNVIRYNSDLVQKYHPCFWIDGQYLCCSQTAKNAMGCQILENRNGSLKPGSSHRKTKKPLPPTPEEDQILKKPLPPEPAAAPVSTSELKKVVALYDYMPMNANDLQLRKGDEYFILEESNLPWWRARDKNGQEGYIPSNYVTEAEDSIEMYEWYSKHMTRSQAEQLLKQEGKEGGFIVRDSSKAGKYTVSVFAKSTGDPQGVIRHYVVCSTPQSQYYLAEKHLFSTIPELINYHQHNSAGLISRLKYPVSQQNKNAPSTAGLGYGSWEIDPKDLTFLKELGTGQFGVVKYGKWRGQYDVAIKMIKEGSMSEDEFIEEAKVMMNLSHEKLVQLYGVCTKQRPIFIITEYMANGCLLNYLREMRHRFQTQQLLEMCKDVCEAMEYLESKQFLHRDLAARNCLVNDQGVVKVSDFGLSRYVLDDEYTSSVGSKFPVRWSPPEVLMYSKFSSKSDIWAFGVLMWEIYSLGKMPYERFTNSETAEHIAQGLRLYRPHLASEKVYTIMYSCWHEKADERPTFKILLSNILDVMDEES
For the compound `CNC(=O)c1cccc(C#Cc2cncnc2Nc2ccc(OCc3cccc(F)c3)c(Cl)c2)c1`, the inhibition (commonly the change of the read-out against control, counted positive when it falls) was -0.29%.
To `Fc1ccc(-c2cc(-c3c[nH]nc3-c3ccccn3)ccn2)cc1` belongs -1.93%; to `CN1CCC(n2cnc(-c3ccc(F)cc3)c2-c2ccnc(Nc3ccccc3)n2)CC1`, 1.25%; to `CCn1c(-c2nonc2N)nc2c(C#CC(C)(C)O)ncc(OC3CCNCC3)c21`, 0.56%.
To `COc1cccc(-c2c[nH]c3c(N/N=C/c4ccncc4)ncnc23)c1` belongs 2.48%; to `Cc1ccc2c(-c3ccnc(Nc4ccccc4)n3)c(-c3ccc(F)cc3)nn2n1`, 6.06%; to `COC(=O)Nc1nc2ccc(Oc3ccc(NC(=O)Nc4cccc(Cl)c4)cc3)cc2[nH]1`, -0.37%.
To `COc1ccc(-c2cc(-c3c[nH]nc3-c3ccccn3)ccn2)cc1` belongs 1.28%; to `COc1cc(/C=N/Nc2ncnc3[nH]ncc23)ccc1O`, 7.64%; to `[O-][S+]1CCN(Cc2ccc(-c3ccc4ncnc(Nc5ccc(OCc6cccc(F)c6)c(Cl)c5)c4c3)o2)CC1`, 0.99%.
For the compound `CCNC(=O)O[C@H]1CN[C@H](C#Cc2cc3ncnc(Nc4ccc(OCc5cccc(F)c5)c(Cl)c4)c3s2)C1`, the inhibition turned out to be 1.29%.
To `CC1=C(C(=O)Nc2cc(Cl)c3[nH]ncc3c2)C(c2ccc(C(F)(F)F)cc2)CC(=O)N1` (stereo unspecified) belongs 0.33%; to `c1ccc(-c2nc3n(c2-c2ccc4c(c2)OCO4)CCC3)nc1`, -1.35%; to `CCOc1ccc2c(-c3ccnc(Nc4cccc(C(F)(F)F)c4)n3)cnn2n1`, 1.18%.
`CCN1CCC(CC(=O)Nc2n[nH]c3nnc(-c4cccc(F)c4F)cc23)CC1`: the inhibition came out at 1.15%.
To `COc1ccc2[nH]c3c4[nH]c5ccc(OC)cc5c4c4c(c3c2c1)C(=O)NC4=O` belongs 8.32%.
